Inconclusive results are not listed. Activity calls are given as the source filed them. Unless noted, calls come from the whole dose curve; as a rule, active = well fitted curve in the direction sought with a large enough effect in the repeat runs; inconclusive = weak or mixed curves; inactive = no such curve, though single readings can be large; an effect the other way counts as inactive or inconclusive.
Legend:
[1] = qHTS assay to test for compound auto fluorescence at 535 nm (green) in HEK293 cells (AID 720680)
[2] = qHTS assay to test for compound auto fluorescence at 460 nm (blue) in HEK293 cell free culture (AID 720681)
Method in brief: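 Compounds were added to cell-free DMEM with 10% FBS and fluorescence read directly. The blue channel used 405 nm excitation and 460 nm emission, with triamterene as the reference fluorophore.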

[3] = qHTS assay to test for compound auto fluorescence at 535 nm (green) in HEK293 cell free culture (AID 720682)
Method in brief: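 Steps: dispense DMEM/10% FBS into empty wells; pin in compound or DMSO; measure fluorescence at 485/535 nm. Values are fluorescein equivalents.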

[4] = qHTS assay to test for compound auto fluorescence at 590 nm (red) in HEK293 cell free culture (AID 720683)
Method in brief: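 Cell-free wells of DMEM with 10% FBS received compound, and intrinsic fluorescence was read at excitation/emission 540/590 nm. Values expressed as equivalence to Rose Bengal sodium.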

[5] = qHTS assay to test for compound auto fluorescence at 590 nm (red) in HepG2 cell free culture (AID 720684)
Method in brief: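 Compounds are added to culture medium (MEM, 10% FBS) lacking cells, then fluorescence is read at excitation 540 nm, emission 590 nm, with Rose Bengal sodium as the equivalency standard.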

[6] = qHTS assay to test for compound auto fluorescence at 535 nm (green) in HepG2 cell free culture (AID 720686)
[7] = qHTS assay to test for compound auto fluorescence at 460 nm (blue) in HepG2 cells (AID 720687)
Method in brief: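 HepG2 cells in MEM with 10% FBS, attached overnight at 37 C, were exposed to compound or DMSO for 1 hr at 37 C, 5% CO2. Blue fluorescence was read at 405/460 nm, with triamterene as reference fluorophore.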

[8] = qHTS assay for identifying genotoxic compounds that show differential cytotoxicity against isogenic chicken DT40 cell lines with known DNA damage response pathways - wild type cell line (AID 743012); note: nearly all actives have a fitted effect of over 60% in size; note: potency is the fitted concentration of half-maximal effect
Method in brief: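 Cells (DT40 wild type, 300/well) are treated with DMSO-dissolved compounds after a ~0.5 h pre-incubation and kept 40 h at 37 C/5% CO2. Viability is then measured by CellTiter-Glo luminescence following 30 min at room temperature.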

[9] = qHTS assay for identifying genotoxic compounds that show differential cytotoxicity against isogenic chicken DT40 cell lines with known DNA damage response pathways - Rev3 mutant cell line (AID 743014); note: nearly all actives have a fitted effect of over 55% in size; note: potency is the fitted concentration of half-maximal effect
[10] = qHTS assay for identifying genotoxic compounds that show differential cytotoxicity against isogenic chicken DT40 cell lines with known DNA damage response pathways - Rad54/Ku70 mutant cell line (AID 743015); note: nearly all actives have a fitted effect of over 60% in size; note: potency is the fitted concentration of half-maximal effect
[11] = qHTS assay to identify small molecule antagonists of the androgen receptor (AR) signaling pathway - cell viability counter screen (AID 743033; note: nearly all actives have a fitted effect of over 45% in size)
[12] = molecular target: Androgen receptor (Homo sapiens) (UniProt P10275); test: qHTS assay to identify small molecule antagonists of the androgen receptor (AR) signaling pathway (AID 743035; active = well fitted inhibition curve with a large enough effect in the signal ratio in the repeat runs, not every such curve was filed as active; the % refers to the signal ratio; note: potency is the fitted concentration of half-maximal effect)
Method in brief: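 Antagonism is scored as loss of R1881-driven beta-lactamase reporter expression in HEK293 cells carrying the reporter under a UAS element, after 16 h co-treatment at 37C and a 2 h room-temperature FRET substrate read.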

[13] = molecular target: Androgen receptor (Homo sapiens) (UniProt P10275); test: qHTS assay to identify small molecule agonists of the androgen receptor (AR) signaling pathway using the MDA cell line (AID 743040; note: nearly all actives have a fitted effect of over 20% in size)
Method in brief: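 Human breast carcinoma MDA-kb2 reporter cells (MMTV-luc, AR/GR elements) were treated for 16 h at 37C in 0% CO2 following a 5 h settling period. Signal was quantified by ONE-Glo luminescence.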

[14] = qHTS assay to identify small molecule antagonists of the androgen receptor (AR) signaling pathway using the MDA cell line - cell viability counter screen (AID 743041; note: nearly all actives have a fitted effect of over 45% in size)
Method in brief: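 Same-well cytotoxicity was assessed by CellTiter-Fluor in MDA-kb2 AR-luc cells after 16 h of compound treatment under R1881 agonism.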

[15] = molecular target: Androgen receptor (Homo sapiens) (UniProt P10275); test: qHTS assay to identify small molecule antagonists of the androgen receptor (AR) signaling pathway using the MDA cell line (AID 743042; note: nearly all actives have a fitted effect of over 55% in size)
Method in brief: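 MDA-kb2 breast carcinoma cells carrying MMTV-luciferase (AR/GR responsive) were co-treated with compounds and the agonist R1881 for 16 h at 37C. Inhibition read as ONE-Glo luminescence; CellTiter-Fluor fluorescence measured in parallel for cytotoxicity.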

[16] = qHTS assay to test for compound auto fluorescence at 460 nm (blue) in HepG2 cell free culture (AID 720685)
Method in brief: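 Compound (23 nL) or DMSO pinned into cell-free MEM with 10% FBS; blue fluorescence read at 405/460 nm excitation/emission, expressed as auto-fluorescence equivalency to triamterene.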

[17] = qHTS assay to identify small molecule antagonists of the glucocorticoid receptor (GR) signaling pathway - cell viability counter screen (AID 720693); note: nearly all actives have a fitted effect of over 55% in size
[18] = molecular target: Glucocorticoid receptor (Homo sapiens) (UniProt P04150); test: qHTS assay to identify small molecule agonists of the glucocorticoid receptor (GR) signaling pathway (AID 720691; active = well fitted activation curve with a large enough effect in the signal ratio in the repeat runs, not every such curve was filed as active; the % refers to the signal ratio)
Method in brief: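 Agonist mode in a HeLa line carrying a GRE-controlled beta-lactamase reporter. Compounds act for 18 h at 37 C before a 2 h room-temperature FRET substrate step and fluorescence reading.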

[19] = molecular target: Glucocorticoid receptor (Homo sapiens) (UniProt P04150); test: qHTS assay to identify small molecule antagonists of the glucocorticoid receptor (GR) signaling pathway (AID 720692; active = well fitted inhibition curve with a large enough effect in the signal ratio in the repeat runs, not every such curve was filed as active; the % refers to the signal ratio)
Method in brief: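 Cells plated, rested 4 h at 37 C/5% CO2; compounds in DMSO pin-transferred; dexamethasone added to 5 nM final; 18 h at 37 C; B/G FRET substrate added, 2 h room temperature; fluorescence measured.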

[20] = molecular target: Androgen receptor (Homo sapiens) (UniProt P10275); test: qHTS assay to identify small molecule agonists of the androgen receptor (AR) signaling pathway (AID 743036; active = well fitted activation curve with a large enough effect in the signal ratio in the repeat runs, with a control signal flat, not every such curve was filed as active; the % refers to the signal ratio)
Method in brief: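 Reporter line: GeneBLAzer AR-UAS-bla-GripTite (HEK293). Steps: plate cells, 4 h rest, add compounds, 16 h at 37C, add LiveBLAzer B/G substrate, 2 h at RT, read fluorescence.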
% is set by controls: 0 for no effect and ±100 for the full control effect.

Androgen receptor (Homo sapiens), sequence (P10275 whole entry, looked up): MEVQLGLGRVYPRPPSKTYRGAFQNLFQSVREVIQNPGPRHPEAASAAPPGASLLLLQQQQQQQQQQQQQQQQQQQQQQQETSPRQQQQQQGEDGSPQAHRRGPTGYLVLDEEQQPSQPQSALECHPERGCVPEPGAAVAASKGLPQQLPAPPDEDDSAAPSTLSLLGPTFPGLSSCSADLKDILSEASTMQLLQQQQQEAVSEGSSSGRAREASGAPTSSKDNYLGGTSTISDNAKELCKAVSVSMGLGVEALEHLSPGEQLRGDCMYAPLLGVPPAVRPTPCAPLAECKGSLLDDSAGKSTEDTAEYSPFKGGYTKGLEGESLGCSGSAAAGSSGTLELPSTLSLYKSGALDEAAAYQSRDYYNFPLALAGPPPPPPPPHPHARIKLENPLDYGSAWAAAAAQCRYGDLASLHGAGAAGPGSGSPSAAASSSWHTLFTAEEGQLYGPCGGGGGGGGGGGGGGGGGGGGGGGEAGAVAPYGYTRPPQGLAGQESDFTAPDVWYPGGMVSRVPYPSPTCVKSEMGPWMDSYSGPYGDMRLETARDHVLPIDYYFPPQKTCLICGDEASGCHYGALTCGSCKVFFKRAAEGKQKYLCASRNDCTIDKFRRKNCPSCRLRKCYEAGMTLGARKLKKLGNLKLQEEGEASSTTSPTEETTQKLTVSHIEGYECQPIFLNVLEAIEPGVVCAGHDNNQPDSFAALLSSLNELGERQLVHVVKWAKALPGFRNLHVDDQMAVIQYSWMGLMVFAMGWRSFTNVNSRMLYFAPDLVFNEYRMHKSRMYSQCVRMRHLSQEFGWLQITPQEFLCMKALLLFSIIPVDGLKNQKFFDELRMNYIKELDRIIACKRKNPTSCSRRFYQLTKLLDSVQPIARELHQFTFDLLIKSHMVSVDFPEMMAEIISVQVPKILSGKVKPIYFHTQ
Glucocorticoid receptor (Homo sapiens), sequence (P04150 whole entry, looked up): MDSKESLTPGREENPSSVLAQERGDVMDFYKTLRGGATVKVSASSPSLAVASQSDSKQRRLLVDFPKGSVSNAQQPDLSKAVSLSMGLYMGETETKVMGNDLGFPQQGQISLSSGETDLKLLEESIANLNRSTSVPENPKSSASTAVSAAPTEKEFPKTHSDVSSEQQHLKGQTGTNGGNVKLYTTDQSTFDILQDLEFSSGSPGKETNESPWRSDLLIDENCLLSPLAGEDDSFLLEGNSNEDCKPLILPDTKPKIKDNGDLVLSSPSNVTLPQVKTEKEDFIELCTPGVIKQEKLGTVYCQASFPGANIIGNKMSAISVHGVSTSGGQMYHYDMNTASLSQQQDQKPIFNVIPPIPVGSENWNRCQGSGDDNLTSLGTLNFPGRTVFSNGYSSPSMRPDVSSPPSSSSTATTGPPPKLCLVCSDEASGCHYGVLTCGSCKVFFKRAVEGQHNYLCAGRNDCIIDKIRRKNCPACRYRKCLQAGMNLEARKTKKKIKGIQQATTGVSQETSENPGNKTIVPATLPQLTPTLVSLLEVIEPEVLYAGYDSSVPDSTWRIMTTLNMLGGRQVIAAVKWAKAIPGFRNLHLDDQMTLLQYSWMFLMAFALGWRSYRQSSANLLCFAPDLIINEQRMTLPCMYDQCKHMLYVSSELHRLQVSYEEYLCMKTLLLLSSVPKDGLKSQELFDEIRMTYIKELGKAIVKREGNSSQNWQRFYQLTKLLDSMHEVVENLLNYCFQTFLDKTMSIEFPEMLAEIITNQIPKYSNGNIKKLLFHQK

CC[C@]12CCCN3CCc4c(n(c5ccccc45)C(=O)C1)[C@@H]32
active: Potency [8] 4.52 µM | Potency [9] 4.52 µM | Potency [10] 7.17 µM | Potency [12] 9.1 µM
inactive: fluorescence, % of fluorescein [1] 0.0475% [at 18.6 µM] | fluorescence, % of fluorescent control [2] -0.0431% [at 18.6 µM] | activity change [3] 0.026% [at 18.6 µM] | fluorescence, % of fluorescent control [4] -0.702% [at 18.6 µM] | fluorescence, % of Rose Bengal [5] 0.0021% [at 18.6 µM] | fluorescence, % of fluorescein control [6] -0.019% [at 18.6 µM] | fluorescence, % of fluorescent control [7] -0.0508% [at 18.6 µM] | Potency [11] | Potency [13] | Potency [14] | Potency [15]

CCCCOCCOCCOCCOCCO
inactive: outcome [1] | Potency [2] | outcome [3] | outcome [4] | outcome [5] | outcome [6] | Potency [7] | Potency [8] | Potency [10] | Potency [11] | Potency [14]

CC(=O)/C=C/C1C(C)=CCCC1(C)C (configuration not stated)
inactive: outcome [1] | Potency [2] | outcome [3] | outcome [4] | Potency [16] | outcome [6] | Potency [17] | Potency [9] | Potency [10] | Potency [14]

O=C(C(=O)c1ccc(Br)cc1)c1ccc(Br)cc1
inactive: fluorescence, % of fluorescein [1] -0.0337% [at 18.6 µM] | fluorescence, % of fluorescent control [2] -0.0047% [at 18.6 µM] | activity change [3] 0.0143% [at 18.6 µM] | fluorescence, % of fluorescent control [4] -0.0329% [at 18.6 µM] | fluorescence, % of fluorescent control [16] -0.0311% [at 18.6 µM] | fluorescence, % of fluorescein control [6] -0.0449% [at 18.6 µM] | fluorescence, % of fluorescent control [7] 0.0185% [at 18.6 µM] | Potency [18] | Potency [19] | Potency [17] | Potency [8] | Potency [9] | Potency [10] | Potency [11] | Potency [12] | outcome [20] | Potency [13] | Potency [14] | Potency [15]

CC[C@H](C)[C@H](N)C(=O)O
inactive: outcome [1] | Potency [2] | outcome [3] | outcome [4] | outcome [5] | outcome [6] | Potency [8] | Potency [10] | Potency [11] | Potency [14]

C[C@H](CCC(=O)O)[C@H]1CC[C@H]2[C@@H]3[C@H](O)C[C@@H]4C[C@H](O)CC[C@]4(C)[C@H]3CC[C@]12C
inactive: outcome [1] | Potency [2] | outcome [3] | outcome [4] | outcome [5] | outcome [6] | Potency [7] | Potency [8] | Potency [9] | Potency [10] | Potency [11] | Potency [14]

CCOC(=O)CC(=O)c1cc(F)c(Cl)nc1Cl
inactive: outcome [1] | Potency [2] | outcome [3] | outcome [4] | outcome [5] | outcome [6] | Potency [18] | Potency [19] | Potency [17] | Potency [10] | Potency [11] | Potency [14]

O=C(O)/C=C/c1cnc[nH]1
inactive: outcome [1] | Potency [2] | outcome [3] | outcome [4] | Potency [16] | outcome [6] | Potency [18] | Potency [19] | Potency [17] | Potency [8] | Potency [9] | Potency [10] | Potency [11] | Potency [14]

O=C1CCCCCO1
inactive: outcome [1] | Potency [2] | outcome [3] | outcome [5] | Potency [16] | outcome [6] | Potency [7] | Potency [18] | Potency [17] | Potency [8] | Potency [9] | Potency [10] | Potency [11] | Potency [14]

Source: PubChem BioAssay (Tox21)
